Test results as given in PubChem BioAssay AID1851 (National Center for Advancing Translational Sciences (NCATS), 2009).
Among all 16,000 compounds or so, about 2,600 (16%) were called active. Another 20% or so got no clear call; they are omitted. Not all results are given here. A number with no mark means an inactive call. Calls come from the whole dose curve; as a rule, active = well fitted curve in the direction sought with a large enough effect; inconclusive = small, poorly fitted or top-dose-only effect, or effect the other way; inactive = no such curve, though single readings can be large or run the other way.
% is set by controls: 0 for no effect and ±100 for the full control effect.

These molecules were tested against Cytochrome P450 2D6 (Homo sapiens) (UniProt P10635) (assay: Cytochrome panel assay with activity outcomes). Settings: recombinant CYP, pro-luciferin dealkylation, luminescence, p450-cyp2d6; series mostly up to 57.1 µM.
Cytochrome P450 2D6 (Homo sapiens), sequence (P10635 whole entry, looked up): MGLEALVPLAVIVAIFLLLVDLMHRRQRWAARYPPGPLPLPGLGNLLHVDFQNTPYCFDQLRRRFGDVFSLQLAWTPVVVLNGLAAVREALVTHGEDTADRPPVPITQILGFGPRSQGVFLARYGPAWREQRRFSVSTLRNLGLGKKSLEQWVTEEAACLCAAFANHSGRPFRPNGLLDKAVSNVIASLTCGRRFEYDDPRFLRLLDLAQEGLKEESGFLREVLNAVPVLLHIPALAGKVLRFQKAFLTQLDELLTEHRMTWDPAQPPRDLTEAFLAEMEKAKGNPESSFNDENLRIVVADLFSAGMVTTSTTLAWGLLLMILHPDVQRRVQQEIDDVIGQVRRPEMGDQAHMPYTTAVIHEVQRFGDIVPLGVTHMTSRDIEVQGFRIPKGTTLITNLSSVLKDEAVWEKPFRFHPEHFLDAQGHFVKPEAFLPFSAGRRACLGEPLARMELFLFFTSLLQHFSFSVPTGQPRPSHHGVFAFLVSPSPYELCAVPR
`O=C(O)CCc1nc(-c2ccccc2-n2cccc2)no1` gave an activity, negative = inhibition of -11.8% [at 11.4 µM]. `O=C(CSc1ncccn1)Nc1ccc(S(=O)(=O)N2CCCCC2)cc1` was tested, and the AC50 was “inactive”. For `Cc1ccc(-c2noc(CN3CCN(C(c4ccccc4)c4ccccc4)CC3)n2)cc1`, the AC50 was “inactive”. `COc1ccc(C(=O)NNC(=O)CSc2nnc(COc3ccc4ccccc4c3)n2C)cc1` was tested, and the AC50 was “inactive”. In the case of `CS(=O)(=O)N1CCC2(CCCN(C(c3ccccc3)c3ccccc3)C2)CC1`, the AC50 is reported as 5.01 µM (active). With `Cc1cc(-c2cccc([N+](=O)[O-])c2)nc2ccc3ccccc3c12` the AC50 was “inactive”. For `C#C[C@@]1(O)CC[C@@H]2[C@@H]3CCC4=CC(=O)CC[C@@H]4[C@H]3CC[C@]21CC`, the AC50 was “inactive”. For `COC(=O)Cc1c(C)nc2nc(NCc3ccccc3OC)[nH]n2c1=O`, the AC50 was “inactive”. `NS(=O)(=O)c1ccc(N=Nc2ccc[nH]c2=O)cc1` gave an activity, negative = inhibition of -6.28% [at 11.4 µM]. In the case of `COc1ccccc1CN1CCC2(CC1)CCN(C(C)=O)CC2`, the AC50 is reported as 5.01 µM (active). `COc1ccc(NC(=O)N2CCC3(CC2)CCN(C(=O)c2cnccn2)CC3)cc1` was tested, and the AC50 was “inactive”. In the case of `O=C(Nc1cccc(F)c1)N1CC[C@@]2(CCCN(C(=O)c3cc(C(F)(F)F)cc(C(F)(F)F)c3)C2)C1`, the AC50 is reported as “inactive”. In the case of `C[N+](C)(CCCOc1ccccc1)c1ccccc1`, the AC50 is reported as 0.0158 µM (active). For `COc1ccc2[nH]cc(CCNc3ncnc4ccc(-c5cccnc5)cc34)c2c1`, the AC50 was 7.94 µM (active). In the case of `CC1(C)Cc2c(sc3c2C(=O)N(c2ccccc2)C2=NCCN23)CS1`, the AC50 is reported as “inactive”. For `CS(=O)(=O)N(Cc1cc2ccccc2[nH]c1=O)C1CCCCC1`, the AC50 was “inactive”. Molecule `C[C@@H](c1ccccc1)N1C(=O)[C@H]2[C@H]3[C@H](O)[C@H](O)C/C(=N/OCc4ccccc4)[C@H]3CC[C@@H]2C1=O` has an activity, negative = inhibition of 6.68% [at 11.4 µM]. `O=C(Nc1cc(Sc2ccccn2)cc([N+](=O)[O-])c1)c1ccc([N+](=O)[O-])cc1` was tested, and the AC50 was “inactive”. Molecule `O=C1[C@H]2[C@H]3[C@H](O)[C@H](O)C/C(=N/OC[C@@H](O)COCc4ccco4)[C@H]3CC[C@@H]2C(=O)N1C1CCCCC1` has an activity, negative = inhibition of 2.44% [at 11.4 µM]. With `O=C(Cc1c[nH]c2ccccc12)OCC(=O)c1ccccc1` the AC50 was “inactive”. In the case of `Cc1cc(C)nc(SCc2nnc(SCC(N)=O)n2Cc2ccco2)n1`, the AC50 is reported as “inactive”. With `Cc1ccc(Nc2nc(-c3c(C)nc4ncccn34)cs2)cc1` the AC50 was 12.6 µM (active). With `Cc1ccc(Oc2cc(N3CCOCC3)nc(-c3ccccc3)n2)cc1` the AC50 was “inactive”. For `CCOC(=O)C(=Cc1ccc(F)cc1)C(=O)OCC`, the AC50 was “inactive”. In the case of `CCOC(=O)C1=C(N)Oc2ccc(Br)cc2[C@@H]1[C@@H](C#N)C(=O)OCC`, the AC50 is reported as “inactive”. `Cc1ccc(N2CCN(CCC(=O)O)CC2)cc1` showed an activity, negative = inhibition of -9.16% [at 11.4 µM]. For `CC(=O)N1N=C(c2cccc([N+](=O)[O-])c2)OC1c1ccccc1Cl` (stereo not given), the AC50 was “inactive”. With `CCOc1ccc2nc(NC(=O)c3ccc(S(=O)(=O)N4CCOCC4)cc3)sc2c1` the AC50 was “inactive”. With `CN(C)Cc1ccccc1-c1nc(N(C)C)c2ccccc2n1` the AC50 was 2.51 µM (active). For `COc1cc(CNCCc2c[nH]c3ccccc23)ccc1OCc1ccccc1F`, the AC50 was 3.98 µM (active).
